# High-throughput results as filed in PubChem.
# Hits are enriched below; roughly 12% of the tested compounds scored in any of these assays.
# Sfp inh: blocks B. subtilis Sfp PPTase activity. Q9F4F7. Biochemical Sfp PPTase activity, qHTS. Potency, µM, without a hit: largest response in the series, negative = inhibition, hits mostly inhibitors. hit rate 3.5% among 310,000. AID 1490;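 also: the enzyme is Sfp with the accession as filed and its product quenches rhodamine fluorescence; 0% = enzyme reaction without inhibitor and -100% = no enzyme wells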
#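 After 15 min at room temperature with compound, 15 nM Sfp received 5 uM rhodamine-CoA plus 12.5 uM BHQ-2-ybbR (50 mM Hepes pH 7.6, 10 mM MgCl2). Rate came from the fluorescence difference over 30 min, ex 525/em 598 nm.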
# JMJD2A Tudor: inhibitors of human JMJD2A Tudor domain. O75164. AlphaScreen JMJD2A-Tudor / H3K4me3 peptide binding. Potency, µM (highest dose often 114 µM), without a hit: at the highest dose activity change, negative = inhibition, usual class: inhibitors. hit rate 4.4% among 390,000. AID 504339; also: % is scaled to controls: 0 for no effect and ±100 for the full control effect; nearly all actives have a fitted effect of over 50% in size
# L3MBTL1 inh: inhibitors of human L3MBTL1; AlphaScreen L3MBTL1–H3K9me1 peptide binding; Potency, µM (series often up to 57.1 µM), inactives show at the highest dose activity, negative = inhibition, hits mostly inhibitors; hit rate 0.66% among 230,000; also: % is scaled to controls: 0 for no effect and ±100 for the full control effect; nearly all actives have a fitted effect of over 60% in size
#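 Read-out is AlphaScreen signal from streptavidin donor and nickel chelate acceptor beads (10 ug/mL final each) bridging L3MBTL1 (50 nM) and biotinylated K9-monomethylated H3(1-15) peptide (75 nM), after 30 min compound exposure at room temperature.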
# HP1b chromo inh: inhibitors of HP1-beta chromodomain binding to methylated histone tails; Potency, µM (top dose mostly 114 µM), for inactives: at the highest dose activity change, negative = inhibition, hits mostly inhibitors; AlphaScreen HP1-beta / biotin-H3K9me3 peptide binding; hit rate 0.56% among 390,000; also: nearly all actives have a fitted effect of over 70% in size
# Target sequence (P83916 whole entry, looked up): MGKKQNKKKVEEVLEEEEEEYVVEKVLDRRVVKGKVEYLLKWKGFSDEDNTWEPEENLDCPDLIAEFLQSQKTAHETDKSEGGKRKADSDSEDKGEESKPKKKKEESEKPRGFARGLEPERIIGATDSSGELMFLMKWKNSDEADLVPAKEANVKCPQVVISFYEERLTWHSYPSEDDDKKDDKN
#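 HP1-beta protein (50 nM final) preincubated 30 min at room temperature with biotinylated H3(1-18)K9me3 peptide (50 nM) in PBS pH 7.4, 0.01% Tween-20, then compound added for 30 min. AlphaScreen streptavidin donor/nickel chelate acceptor beads (10 ug/mL final), 30 min dark, luminescence read.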
# G9a inh: blocks human histone lysine methyltransferase G9a; Q96KQ7; G9a H3K9 monomethylation, AlphaScreen, 2 h; Potency, µM (doses to about 102 µM), without a hit: at the highest dose activity, negative = inhibition, actives largely listed as inhibitors; hit rate 8.8% among 350,000; AID 504332; also: % is scaled to controls: 0 for no effect and ±100 for the full control effect; nearly all actives have a fitted effect of over 75% in size
# Target sequence (Q96KQ7 913-1193 limits assumed): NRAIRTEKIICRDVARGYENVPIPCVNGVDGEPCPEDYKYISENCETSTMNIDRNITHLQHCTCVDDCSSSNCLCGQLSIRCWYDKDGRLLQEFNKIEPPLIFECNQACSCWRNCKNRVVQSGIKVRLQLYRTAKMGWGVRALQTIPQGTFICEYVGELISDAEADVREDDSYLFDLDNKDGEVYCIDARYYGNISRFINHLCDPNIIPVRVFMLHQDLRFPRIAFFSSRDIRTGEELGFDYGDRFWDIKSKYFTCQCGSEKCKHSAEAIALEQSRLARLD
#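 Signal arises when biotinylated H3K9 peptide, once monomethylated, bridges streptavidin donor and antibody-captured acceptor beads. Enzyme at 20 nM was preincubated 15 min with test compounds; peptide 500 nM and SAM 20 uM then reacted for 2 h.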
# BAZ2B block: BAZ2B (human) inhibition; Q9UIF8; Potency, µM (series often up to 114 µM), for the others: top-dose activity change, negative = inhibition, most hits filed as inhibitors; hit rate 4.4% among 360,000; AlphaScreen BAZ2B-H3K14Ac peptide displacement; also: % is scaled to controls: 0 for no effect and ±100 for the full control effect; nearly all actives have a fitted effect of over 60% in size
#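 BAZ2B 50 nM plus b-H3(5-23)K14Ac 50 nM, PBS pH 7.4/0.01% Tween-20, 30 min RT; compound added (max 110 uM), 30 min RT; streptavidin donor/Ni-chelate acceptor beads 10 ug/mL final, 20 min dark; AlphaScreen read.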
# An asterisk follows results filed as active; ? = inconclusive; / = no result given; [ ] = dose if it differs, or a comment. Calls follow the shape of the dose curve; as a rule, active = well fitted curve in the direction sought with a large enough effect; inconclusive = small, poorly fitted or top-dose-only effect, or another doubt; inactive = no such curve, though single readings can be large; an effect the other way counts as inactive or inconclusive. Potency is read from the fitted curve at half-maximal effect.
SMILES,Sfp inh,JMJD2A Tudor,L3MBTL1 inh,HP1b chromo inh,G9a inh,BAZ2B block
Cc1nnsc1C(=O)NNS(=O)(=O)c1cc(C(F)(F)F)cc(C(F)(F)F)c1,6%,2%,1%,39%,4%,-24%
COc1cc(OC)c2c(-c3ccccc3)cc(=O)oc2c1C(CCN1CCN(c2ccccc2)CC1)c1ccc(N(C)C)cc1 (stereo not given),1%,4.5µM*,/,?,?,4.5µM*
COc1cc(OC)cc(C(=O)NCC(=O)N2CC=C(c3ccccc3)CC2)c1,/,-16%,29%,17%,50µM*,-16%
COc1cc2[nH]c(=S)nc(NCc3cccs3)c2cc1OC,0%,-13%,/,29%,28µM*,2%
OCCNc1nc(-c2cccs2)nc2ccccc12,/,1%,/,14%,/,/
O=C(CSc1ccc2c(c1)OCCO2)N1CCN(c2ccccc2)CC1,/,-10%,-8%,28%,?,-19%
Cc1onc(NC(=O)c2ccc(Cl)cc2Cl)c1Br,2%,-22%,/,11%,18µM*,-5%
CCOc1ccccc1N1CCN(c2nc(N)c(C#N)c(CC#N)c2C#N)CC1,16µM*,-30%,1%[11.4 µM],6%,?,?
CC1(c2ccccc2)NC(=S)N2C1NC(=S)N2c1ccccc1 (stereo not given),-15%,?,/,15%,50µM*,-35%
O=C1/C(=C/Nc2ccc3c(c2)OCO3)CCc2ccccc21,35µM*,-42%,/,?,1.8µM*,-38%
CNC(=S)N(CCN(C)C)Cc1cc2cc3c(cc2[nH]c1=O)OCO3,12%,-5%,-8%,32%,0%,-4%
COC(=O)/C=C1/SC(=NC(=O)c2cccc([N+](=O)[O-])c2)NC1=O,-21%,-10%,/,43%,20µM*,?
CC(C)c1ccc(NC(=O)C2CCCN(S(=O)(=O)c3cccc4cccnc34)C2)cc1 (stereo not given),/,-6%,/,31%,1%[59 µM],2%
Cc1c(Cl)cccc1-c1ccc(CNCCSc2nnnn2-c2ccccc2)o1,/,3%,/,3%,-33%[59 µM],?
COc1ccc(-c2nc3ccc(C(=O)NCCCN4CCOCC4)cc3nc2-c2ccc(OC)cc2)cc1,56µM*,12%,/,49%,-15%,?
COc1ccc(N2CCC(CNC(=S)Nc3cccc(C)c3)C2)cc1 (stereo not given),-11%,45µM*,?,?,?,13µM*
CCSc1nnc(N2C(=O)C(O)=C(C(=O)c3ccco3)C2c2cccc(OC)c2)s1 (stereo not given),?,89µM*,/,24%,35µM*,?
Cc1cc(C)cc(OCC(=O)Nc2ccc(Cl)c(-c3nc4ncccc4o3)c2)c1,/,-18%,/,29%,-2%[59 µM],-2%[57.1 µM]
Cc1cc(C(=O)NCC(=O)O)c(C)o1,4%,-17%,/,9%,-11%,50µM*
O=c1c(CCc2ccccc2)nc2cnc(N3CCOCC3)nc2n1C1CC1,9%,/,/,/,7%[0.501 µM],/
CC(=O)c1c(C)[nH]c(C(=O)OCC(=O)c2ccc(C)s2)c1C,/,-15%,-3%,11%,-3%[2.33 µM],56µM*
CCn1ncc(Br)c1C(=O)Nc1ccccc1OC,8%,56µM*,/,27%,6%,9%
CCn1c(SCC(=O)Nc2ccc(OC)c(OC)c2)nc2c(c1=O)SCC2,6%,-5%,/,25%,/,-35%
CCOP(=O)(OCC)C(=Cc1cc(C(C)(C)C)c(O)c(C(C)(C)C)c1)P(=O)(OCC)OCC,-10%,/,/,/,/,/
CN1CC=C2C(C#N)=C(N)C(C#N)(C#N)C(c3ccsc3)C2C1 (stereo not given),2%,-25%[11.4 µM],0%,43%,/,-27%
SMILES,Sfp inh,JMJD2A Tudor,L3MBTL1 inh,HP1b chromo inh,G9a inh,BAZ2B block
Cc1c(C(=O)NCc2ccccc2CN2CCCC2)oc2ccc(F)cc12,/,-6%,-3%,32%,0%[59 µM],7%
Nc1cc(N)nc(SCc2cc([N+](=O)[O-])cc3c2OCOC3)n1,11%,-2%[11.4 µM],-2%,36%,71µM*,1%
Cn1nc(C(=O)OCC(=O)Nc2ccc(C(N)=O)cc2)c2ccccc2c1=O,/,6%,-2%,26%,/,/
COc1cccc(Cn2c(=O)c(-c3ccc(Cl)cc3)nc3cncnc32)c1,2%,/,/,/,4%[0.501 µM],/
CCN1CCN(c2oc(/C=C/c3ccc(OC)c(OC)c3)nc2C#N)CC1,/,13%,/,44%,-8%[59 µM],-15%
CSc1ncc(C(=O)N2CCN(c3ccc(Cl)cc3)CC2)c(C)n1,/,-16%,/,10%,1%[59 µM],23%
Cc1[nH]n(C(N)=S)c(=O)c1N=Nc1cc(-c2ccc(Br)cc2)[nH]n1,4%,?,-4%,?,-49%,/
CCOC(=O)Nc1sc2c(c1C(=O)OCC)CCC2,40µM*,28%,/,50%,5%,?
O=C(CSc1nnc(C2CCCCC2)o1)Nc1ccccc1Cl,0%,16%,/,34%,2%,10%
Cc1ccc(-c2nc3cnccn3c2Nc2ccc3c(c2)OCO3)o1,35µM*,?,-8%,-17%,32µM*,50µM*
COc1cc(C(=O)Nc2ccc(NC(=O)c3ccccc3Cl)nc2)cc(OC)c1OC,24%,-14%,/,-2%,7%,-5%
CCCCN1C2=C(C(=O)CC(C)(C)C2)C(c2ccccc2)C2=C1c1ccccc1C2=O (stereo not given),56µM*,?,/,?,?,?
Cc1cccc(-n2c(O)c(C=Nc3ccccc3O)c3ccccc3c2=O)n1,?,-19%,-12%,-12%,23%,-25%
C[C@H]1CC2C3CCC4=CC(=O)C=C[C@]4(C)[C@@]3(Cl)[C@@H](O)C[C@]2(C)[C@@]1(O)C(=O)CO (stereo not given in full),/,/,/,/,4%[59 µM],/
Cc1ccc(NC(=O)c2ccccc2)s1,-30%,14%,-4%,23%,25µM*,-3%
O=C(Nc1nc(-c2cccs2)cs1)c1cccc(S(=O)(=O)N2CCCCC2)c1,19%,-29%,-11%,23%,13µM*,?
